{
  "source": "the supplement of paper PMC8728848",
  "assay_in_all_cases": "glycan array binding signal (z-score within array); higher = stronger binding",
  "details_in_all_cases": "glycan notation: IUPAC condensed, linker removed",
  "key": {"[1]": {"biological_target": "Fuc(a1-2)Gal(b1-3)GlcNAc(b1-2)Man(a1-3)[Fuc(a1-2)Gal(b1-3)GlcNAc(b1-2)Man(a1-6)]Man(b1-4)GlcNAc(b1-4)[Fuc(a1-6)]GlcNAc", "how_it_was_run": "(§1)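 The Consortium for Functional Glycomics database supplied 3228 glycan arrays, of which those lacking an available protein sequence were dropped. The binding signal, a within-array Z-score, was averaged across arrays of the same protein sequence and across linkers. Negative scores can be read as non-binding.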"}, "[2]": {"biological_target": "Fuc(a1-2)Gal(b1-3)GlcNAc(b1-3)Gal(b1-4)Glc", "how_it_was_run": "as §1"}, "[3]": {"biological_target": "Fuc(a1-2)Gal(b1-4)GlcNAc(b1-2)Man(a1-3)[Fuc(a1-2)Gal(b1-4)GlcNAc(b1-2)Man(a1-6)]Man(b1-4)GlcNAc(b1-4)[Fuc(a1-6)]GlcNAc", "how_it_was_run": "as §1"}, "[4]": {"biological_target": "Fuc(a1-2)Gal(b1-4)[Fuc(a1-3)]GlcNAc(b1-3)Gal(b1-4)[Fuc(a1-3)]GlcNAc(b1-3)Gal(b1-4)[Fuc(a1-3)]GlcNAc", "how_it_was_run": "as §1"}, "[5]": {"biological_target": "Fuc(a1-2)[Gal(a1-3)]Gal(b1-3)GlcNAc(b1-2)Man(a1-3)[Fuc(a1-2)[Gal(a1-3)]Gal(b1-3)GlcNAc(b1-2)Man(a1-6)]Man(b1-4)GlcNAc(b1-4)[Fuc(a1-6)]GlcNAc", "how_it_was_run": "as §1"}, "[6]": {"biological_target": "Fuc(a1-2)[Gal(a1-3)]Gal(b1-4)GlcNAc", "how_it_was_run": "as §1"}, "[7]": {"biological_target": "Fuc(a1-2)[Gal(a1-3)]Gal(b1-4)GlcNAc(b1-3)[Fuc(a1-2)[Gal(a1-3)]Gal(b1-4)GlcNAc(b1-6)]GalNAc", "how_it_was_run": "as §1"}, "[8]": {"biological_target": "Fuc(a1-2)[Gal(a1-3)]Gal(b1-4)GlcNAc(b1-6)GalNAc", "how_it_was_run": "as §1"}, "[9]": {"biological_target": "Fuc(a1-2)[GalNAc(a1-3)]Gal(b1-3)GalNAc(b1-3)Gal(a1-4)Gal(b1-4)Glc", "how_it_was_run": "as §1"}, "[10]": {"biological_target": "Fuc(a1-2)[GalNAc(a1-3)]Gal(b1-4)GlcNAc(b1-3)GalNAc", "how_it_was_run": "as §1"}, "[11]": {"biological_target": "Fuc(a1-3)[Gal(b1-4)]GlcNAc(b1-3)Gal(b1-4)[Fuc(a1-3)]GlcNAc(b1-3)Gal(b1-4)[Fuc(a1-3)]GlcNAc", "how_it_was_run": "as §1"}, "[12]": {"biological_target": "Fuc(a1-3)[Gal3S(b1-4)]GlcNAc6S", "how_it_was_run": "as §1"}, "Fuc(b1-3)GlcNAc": {"biological_target": "Fuc(b1-3)GlcNAc", "how_it_was_run": "as §1"}, "[13]": {"biological_target": "Gal(a1-3)Gal(b1-3)GlcNAc(b1-2)Man", "how_it_was_run": "as §1"}, "[14]": {"biological_target": "Gal(a1-3)Gal(b1-3)GlcNAc(b1-2)Man(a1-3)[Gal(a1-3)Gal(b1-3)GlcNAc(b1-2)Man(a1-6)]Man(b1-4)GlcNAc(b1-4)GlcNAc", "how_it_was_run": "as §1"}, "Gal(b1-3)GlcNAc(b1-2)Man": {"biological_target": "Gal(b1-3)GlcNAc(b1-2)Man", "how_it_was_run": "as §1"}, "[15]": {"biological_target": "Gal(b1-3)GlcNAc(b1-2)[Gal(b1-3)GlcNAc(b1-6)]Man(a1-6)[Gal(b1-3)GlcNAc(b1-2)Man(a1-3)]Man(b1-4)GlcNAc(b1-4)GlcNAc", "how_it_was_run": "as §1"}, "[16]": {"biological_target": "Gal(b1-3)GlcNAc(b1-3)Gal(b1-4)[Fuc(a1-3)]GlcNAc", "how_it_was_run": "as §1"}, "[17]": {"biological_target": "Gal(b1-3)GlcNAc(b1-3)GalNAc", "how_it_was_run": "as §1"}, "Gal(b1-4)GlcNAc(b1-2)Man": {"biological_target": "Gal(b1-4)GlcNAc(b1-2)Man", "how_it_was_run": "as §1"}, "[18]": {"biological_target": "Gal(b1-4)GlcNAc(b1-2)Man(a1-3)[Gal(b1-4)GlcNAc(b1-2)Man(a1-6)][GlcNAc(b1-4)]Man(b1-4)GlcNAc(b1-4)[Fuc(a1-6)]GlcNAc", "how_it_was_run": "as §1"}, "[19]": {"biological_target": "Gal(b1-4)GlcNAc(b1-2)[Gal(b1-4)GlcNAc(b1-6)]Man(a1-6)[GlcNAc(b1-4)][Gal(b1-4)GlcNAc(b1-2)Man(a1-3)]Man(b1-4)GlcNAc(b1-4)GlcNAc", "how_it_was_run": "as §1"}, "[20]": {"biological_target": "Gal(b1-4)GlcNAc(b1-3)Gal(b1-4)Glc", "how_it_was_run": "as §1"}, "[21]": {"biological_target": "Gal(b1-4)GlcNAc(b1-3)Gal(b1-4)GlcNAc(b1-2)[Gal(b1-4)GlcNAc(b1-3)Gal(b1-4)GlcNAc(b1-6)]Man(a1-6)[Gal(b1-4)GlcNAc(b1-3)Gal(b1-4)GlcNAc(b1-2)Man(a1-3)]Man(b1-4)GlcNAc(b1-4)GlcNAc", "how_it_was_run": "as §1"}, "[22]": {"biological_target": "Gal(b1-4)GlcNAc(b1-3)Gal(b1-4)GlcNAc(b1-3)Gal(b1-4)GlcNAc(b1-2)Man(a1-3)[Gal(b1-4)GlcNAc(b1-3)Gal(b1-4)GlcNAc(b1-3)Gal(b1-4)GlcNAc(b1-2)Man(a1-6)]Man(b1-4)GlcNAc(b1-4)[Fuc(a1-6)]GlcNAc", "how_it_was_run": "as §1"}, "[23]": {"biological_target": "Gal(b1-4)GlcNAc(b1-3)Gal(b1-4)GlcNAc(b1-3)Gal(b1-4)GlcNAc(b1-3)Gal(b1-4)GlcNAc(b1-2)[Gal(b1-4)GlcNAc(b1-3)Gal(b1-4)GlcNAc(b1-3)Gal(b1-4)GlcNAc(b1-3)Gal(b1-4)GlcNAc(b1-6)]Man(a1-6)[Gal(b1-4)GlcNAc(b1-3)Gal(b1-4)GlcNAc(b1-3)Gal(b1-4)GlcNAc(b1-3)Gal(b1-4)GlcNAc(b1-2)Man(a1-3)]Man(b1-4)GlcNAc(b1-4)[Fuc(a1-6)]GlcNAc", "how_it_was_run": "as §1"}, "[24]": {"biological_target": "Gal(b1-4)GlcNAc(b1-3)Gal(b1-4)GlcNAc(b1-3)Gal(b1-4)GlcNAc(b1-3)Gal(b1-4)GlcNAc(b1-3)Gal(b1-4)GlcNAc(b1-2)Man(a1-3)[Gal(b1-4)GlcNAc(b1-3)Gal(b1-4)GlcNAc(b1-3)Gal(b1-4)GlcNAc(b1-3)Gal(b1-4)GlcNAc(b1-3)Gal(b1-4)GlcNAc(b1-2)Man(a1-6)]Man(b1-4)GlcNAc(b1-4)[Fuc(a1-6)]GlcNAc", "how_it_was_run": "as §1"}},
  "note": "This is one part of a sample in which the strongest signals are shown more often than they occur.",
  "data": [
    {"binder": "Aap lectin (Staphylococcus epidermidis) (protein) VNLNYSSPFMSLLSMPADSSSNNTKNTIDIPPTTVKGRDNYDFYGRVDIESNPTDLNATNLTRYNYGQPPGTTTAGAVQFKNQVSFDKDFDFNIRVANNRQSNTTGADGWGFMFSKKDGDDFLKNGGILREKGTPSAAGFRIDTGYYNNDPLDKIQKQAGQGYRGYGTFVKNDSQGNTSKVGSGTPSTDFLNYADNTTNDLDGKFHGQKLNNVNLKYNASNQTFTATYAGKTWTATLSELGLSPTDSYNFLVTSS", "values": [
      {"measurement": "glycan array binding signal (z-score)", "setting": "[1]", "value": 2.87},
      {"measurement": "glycan array binding signal (z-score)", "setting": "[2]", "value": -0.68},
      {"measurement": "glycan array binding signal (z-score)", "setting": "[3]", "value": -0.829},
      {"measurement": "glycan array binding signal (z-score)", "setting": "[4]", "value": -0.534},
      {"measurement": "glycan array binding signal (z-score)", "setting": "[5]", "value": 3.02},
      {"measurement": "glycan array binding signal (z-score)", "setting": "[6]", "value": 3.04},
      {"measurement": "glycan array binding signal (z-score)", "setting": "[7]", "value": 2.98},
      {"measurement": "glycan array binding signal (z-score)", "setting": "[8]", "value": -0.267},
      {"measurement": "glycan array binding signal (z-score)", "setting": "[9]", "value": -0.573},
      {"measurement": "glycan array binding signal (z-score)", "setting": "[10]", "value": 0.8},
      {"measurement": "glycan array binding signal (z-score)", "setting": "[11]", "value": 0.476},
      {"measurement": "glycan array binding signal (z-score)", "setting": "[12]", "value": -0.816},
      {"measurement": "glycan array binding signal (z-score)", "setting": "Fuc(b1-3)GlcNAc", "value": 0.487},
      {"measurement": "glycan array binding signal (z-score)", "setting": "[13]", "value": 2.18},
      {"measurement": "glycan array binding signal (z-score)", "setting": "[14]", "value": 2.88},
      {"measurement": "glycan array binding signal (z-score)", "setting": "Gal(b1-3)GlcNAc(b1-2)Man", "value": 3.17},
      {"measurement": "glycan array binding signal (z-score)", "setting": "[15]", "value": -0.728},
      {"measurement": "glycan array binding signal (z-score)", "setting": "[16]", "value": -0.351},
      {"measurement": "glycan array binding signal (z-score)", "setting": "[17]", "value": 0.183},
      {"measurement": "glycan array binding signal (z-score)", "setting": "Gal(b1-4)GlcNAc(b1-2)Man", "value": 3},
      {"measurement": "glycan array binding signal (z-score)", "setting": "[18]", "value": 0.361},
      {"measurement": "glycan array binding signal (z-score)", "setting": "[19]", "value": -0.475},
      {"measurement": "glycan array binding signal (z-score)", "setting": "[20]", "value": 0.463},
      {"measurement": "glycan array binding signal (z-score)", "setting": "[21]", "value": -0.781},
      {"measurement": "glycan array binding signal (z-score)", "setting": "[22]", "value": 2.92},
      {"measurement": "glycan array binding signal (z-score)", "setting": "[23]", "value": 0.345},
      {"measurement": "glycan array binding signal (z-score)", "setting": "[24]", "value": 0.727}
    ]}
  ]
}
